This passage reports Percent Effect results from ChEMBL document CHEMBL3988442, “University of Dundee, Small-Polar-MMV Screening Library” (2021).

Structures are written as SMILES. For some assays here: Entries with a potency or affinity are not part of this list.

What all share (design): scale not given: direction of the effect not stated beside the values
The target in experiment [1] is Protein translocase subunit SecA (Escherichia coli (strain K12)) (UniProt P10408). The experiment is described as follows: Assay to Identify E. coli SecA ATPase Inhibitors. It counts as functional. As to conditions: 30 µM.
The target of experiment [2] is T1, Ubiquitin-activating enzyme e1, putative (Leishmania donovani (strain BPK282A1)) (UniProt E9BSI1).
T1 sequence (whole entry): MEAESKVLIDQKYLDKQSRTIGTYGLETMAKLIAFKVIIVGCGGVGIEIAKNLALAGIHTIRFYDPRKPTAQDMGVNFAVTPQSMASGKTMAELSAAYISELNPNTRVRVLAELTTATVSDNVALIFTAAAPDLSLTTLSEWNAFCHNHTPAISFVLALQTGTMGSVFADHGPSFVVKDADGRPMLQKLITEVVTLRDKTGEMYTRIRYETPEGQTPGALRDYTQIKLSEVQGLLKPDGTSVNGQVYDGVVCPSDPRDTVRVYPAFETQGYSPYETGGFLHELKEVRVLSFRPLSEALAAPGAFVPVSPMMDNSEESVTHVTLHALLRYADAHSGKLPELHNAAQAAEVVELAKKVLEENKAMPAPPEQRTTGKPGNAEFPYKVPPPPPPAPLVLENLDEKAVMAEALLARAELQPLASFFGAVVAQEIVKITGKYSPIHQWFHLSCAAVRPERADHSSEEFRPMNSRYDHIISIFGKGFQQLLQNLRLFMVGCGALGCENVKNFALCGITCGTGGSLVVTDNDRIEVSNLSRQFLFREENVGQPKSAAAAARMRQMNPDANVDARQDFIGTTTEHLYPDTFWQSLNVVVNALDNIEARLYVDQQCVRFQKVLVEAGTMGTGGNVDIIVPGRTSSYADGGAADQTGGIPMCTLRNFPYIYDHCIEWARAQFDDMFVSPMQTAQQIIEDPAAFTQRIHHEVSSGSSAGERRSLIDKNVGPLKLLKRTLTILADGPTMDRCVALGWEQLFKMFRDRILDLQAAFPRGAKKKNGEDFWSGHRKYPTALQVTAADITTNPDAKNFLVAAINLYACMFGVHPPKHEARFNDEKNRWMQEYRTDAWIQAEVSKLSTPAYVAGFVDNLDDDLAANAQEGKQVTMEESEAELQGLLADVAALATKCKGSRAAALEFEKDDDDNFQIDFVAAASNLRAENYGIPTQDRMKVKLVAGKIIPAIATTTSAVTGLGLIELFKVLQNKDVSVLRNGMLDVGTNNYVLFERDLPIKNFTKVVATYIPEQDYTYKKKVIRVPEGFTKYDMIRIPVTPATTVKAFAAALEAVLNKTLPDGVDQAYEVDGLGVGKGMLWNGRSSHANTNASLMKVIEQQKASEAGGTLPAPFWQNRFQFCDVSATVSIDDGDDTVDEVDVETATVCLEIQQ
Description: Leishmania donovani Ubiquitin Activating Enzyme (LdE1). Type of experiment: functional. The settings on record: 30 µM.

In experiment [3] the target is AMP-activated protein kinase, AMPK (Homo sapiens) (UniProt P54646+O43741+P54619+Q9UGJ0+Q9Y478+Q13131+Q9UGI9). Description: AMP-dependent Kinase enzyme assay. An in vitro enzyme assay that detects ADP turnover that is directly proportional to AMPK activity. This uses naive AMPK that is activated during the assay with MK-8722. Type of experiment: functional. As to conditions: 30 µM.

For experiment [4], the target named is Sialic acid-binding Ig-like lectin 9 (Homo sapiens) (UniProt Q9Y336). The experiment is described as follows: Hs-Siglec9 ALPHAscreen SOP 20170721. The settings on record: 10 µM. Background: In Alpha technology, singlet oxygen from a donor bead excites a nearby acceptor bead.
The test system of another experiment is Trypanosoma cruzi. Description: Trypanosoma cruzi phosphomannomutase and mannose-1-phosphate guanylyltransferase assay. It counts as functional. The settings on record: 10 µM.
Experiment [5] deals with T2, Arginase-2, mitochondrial (Homo sapiens) (UniProt P78540).
T2 sequence (whole entry): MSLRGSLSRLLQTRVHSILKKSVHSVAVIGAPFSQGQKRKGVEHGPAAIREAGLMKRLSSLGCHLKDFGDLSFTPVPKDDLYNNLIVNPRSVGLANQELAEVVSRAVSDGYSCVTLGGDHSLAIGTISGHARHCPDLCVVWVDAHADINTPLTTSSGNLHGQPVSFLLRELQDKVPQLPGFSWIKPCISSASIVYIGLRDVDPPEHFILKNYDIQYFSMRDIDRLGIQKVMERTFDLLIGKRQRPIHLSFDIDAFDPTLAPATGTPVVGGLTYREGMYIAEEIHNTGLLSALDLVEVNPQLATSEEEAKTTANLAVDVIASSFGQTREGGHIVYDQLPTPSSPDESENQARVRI
Description: in vitro enzyme assay to detect the production of urea directly proportional to the activity of Arginase II. Note: in the data most compounds retested in dose-response had high values. Type of experiment: functional. As to conditions: 33.3 µM.

The target in experiment [6] is T3, Proteasome subunit beta (Trypanosoma cruzi) (UniProt O96673).
T3 sequence (whole entry): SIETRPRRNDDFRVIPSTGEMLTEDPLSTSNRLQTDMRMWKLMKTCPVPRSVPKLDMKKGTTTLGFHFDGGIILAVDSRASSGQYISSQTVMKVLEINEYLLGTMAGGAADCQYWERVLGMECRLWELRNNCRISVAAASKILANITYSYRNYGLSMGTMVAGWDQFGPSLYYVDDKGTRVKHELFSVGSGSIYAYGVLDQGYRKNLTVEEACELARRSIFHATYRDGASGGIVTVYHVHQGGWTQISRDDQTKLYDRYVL
Description: Trypanosoma cruzi proteasome chymotrypsin-like activity (TcProtChymo) assay. Note: in the data most compounds retested in dose-response had high values. It counts as functional. The settings on record: 9.37 µM.

The species entered for another experiment is Homo sapiens. The experiment is described as follows: To identify inhibition of the IFN signalling (Jak-Stat) pathway via expression of an eGFP reporter gene under the control of an IFN-stimulated response element (ISRE) containing MxA promoter. The settings on record: 30 µM. Type of experiment: functional. (Reporter assays use an easily measured gene product as a stand-in for the process of interest.)

The target in experiment [7] is T4, Tyrosyl-tRNA synthetase, putative (Trypanosoma cruzi (strain CL Brener)) (UniProt Q4DSP6).
T4 sequence (whole entry): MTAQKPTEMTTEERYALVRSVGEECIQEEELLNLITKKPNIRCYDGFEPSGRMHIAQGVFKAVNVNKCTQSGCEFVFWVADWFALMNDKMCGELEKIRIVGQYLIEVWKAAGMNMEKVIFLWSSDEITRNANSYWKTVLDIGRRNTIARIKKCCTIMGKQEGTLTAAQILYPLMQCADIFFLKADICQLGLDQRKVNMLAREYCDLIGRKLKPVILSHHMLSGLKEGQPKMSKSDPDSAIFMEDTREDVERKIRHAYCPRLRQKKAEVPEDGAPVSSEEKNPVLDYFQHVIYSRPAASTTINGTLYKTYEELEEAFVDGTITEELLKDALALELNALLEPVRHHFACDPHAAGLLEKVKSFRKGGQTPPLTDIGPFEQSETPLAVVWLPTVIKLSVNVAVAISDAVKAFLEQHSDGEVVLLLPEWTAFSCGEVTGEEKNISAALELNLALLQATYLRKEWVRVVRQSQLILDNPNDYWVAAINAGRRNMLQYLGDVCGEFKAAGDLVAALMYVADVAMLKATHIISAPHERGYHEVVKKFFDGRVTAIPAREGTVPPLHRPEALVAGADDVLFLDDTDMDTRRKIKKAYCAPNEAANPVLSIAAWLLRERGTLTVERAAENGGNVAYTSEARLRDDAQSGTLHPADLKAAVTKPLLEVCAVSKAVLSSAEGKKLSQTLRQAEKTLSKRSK
Description: Trypanosoma cruzi tyrosyl tRNA synthetase (TcYRS) _High Tyrosine SOP. Note: in the data most compounds retested in dose-response had high values. Type of experiment: functional. The settings on record: 30 µM.

For experiment [8], the target named is T4, Tyrosyl-tRNA synthetase, putative (Trypanosoma cruzi (strain CL Brener)). The experiment is described as follows: Trypanosoma cruzi tyrosyl tRNA synthetase (TcYRS) SOP. It counts as functional. The settings on record: 30 µM.
Experiment [9] concerns the target Chromo domain-containing protein 1 (Saccharomyces cerevisiae (strain ATCC 204508 / S288c) (Baker's yeast)) (UniProt P32657). Description: ScCHD-1 Enzyme Inhibition Assay. Note: in the data most compounds retested in dose-response had high values. It counts as functional. As to conditions: 30 µM.

Sialic acid-binding Ig-like lectin 9 (Homo sapiens), sequence (Q9Y336 whole entry): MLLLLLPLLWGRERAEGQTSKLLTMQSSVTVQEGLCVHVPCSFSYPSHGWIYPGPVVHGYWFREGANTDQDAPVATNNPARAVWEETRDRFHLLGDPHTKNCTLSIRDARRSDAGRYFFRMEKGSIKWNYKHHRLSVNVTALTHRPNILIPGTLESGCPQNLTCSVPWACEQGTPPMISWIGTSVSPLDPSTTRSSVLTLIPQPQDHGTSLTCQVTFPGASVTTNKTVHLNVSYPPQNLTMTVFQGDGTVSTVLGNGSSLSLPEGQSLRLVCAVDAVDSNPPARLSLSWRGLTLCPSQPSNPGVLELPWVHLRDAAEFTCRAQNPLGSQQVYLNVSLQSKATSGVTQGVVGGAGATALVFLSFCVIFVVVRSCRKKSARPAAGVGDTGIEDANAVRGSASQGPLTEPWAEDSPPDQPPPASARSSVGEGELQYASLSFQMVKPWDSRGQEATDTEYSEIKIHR
Protein translocase subunit SecA (Escherichia coli (strain K12)), sequence (P10408 whole entry): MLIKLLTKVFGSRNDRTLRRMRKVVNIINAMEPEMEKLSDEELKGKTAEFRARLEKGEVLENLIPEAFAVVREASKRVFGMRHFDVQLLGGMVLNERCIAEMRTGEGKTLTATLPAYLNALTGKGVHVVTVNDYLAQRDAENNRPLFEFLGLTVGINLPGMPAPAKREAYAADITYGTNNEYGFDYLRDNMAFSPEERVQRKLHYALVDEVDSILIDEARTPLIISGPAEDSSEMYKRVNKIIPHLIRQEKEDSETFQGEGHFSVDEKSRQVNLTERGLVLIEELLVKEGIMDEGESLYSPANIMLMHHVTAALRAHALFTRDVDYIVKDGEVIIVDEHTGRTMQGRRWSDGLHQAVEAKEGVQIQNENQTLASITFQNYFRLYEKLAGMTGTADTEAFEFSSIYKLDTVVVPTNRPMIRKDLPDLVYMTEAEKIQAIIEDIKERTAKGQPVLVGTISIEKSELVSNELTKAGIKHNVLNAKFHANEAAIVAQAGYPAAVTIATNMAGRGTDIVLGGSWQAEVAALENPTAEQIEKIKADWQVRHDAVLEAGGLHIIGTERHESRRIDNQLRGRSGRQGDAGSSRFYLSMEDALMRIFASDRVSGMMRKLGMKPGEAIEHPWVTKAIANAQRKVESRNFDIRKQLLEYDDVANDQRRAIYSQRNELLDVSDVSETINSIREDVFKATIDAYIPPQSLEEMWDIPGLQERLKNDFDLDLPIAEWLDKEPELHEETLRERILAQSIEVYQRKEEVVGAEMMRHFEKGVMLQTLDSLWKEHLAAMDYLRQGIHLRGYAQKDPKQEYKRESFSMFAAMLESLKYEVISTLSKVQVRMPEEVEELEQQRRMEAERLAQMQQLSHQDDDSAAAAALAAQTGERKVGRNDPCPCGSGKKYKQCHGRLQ
Chromo domain-containing protein 1 (Saccharomyces cerevisiae (strain ATCC 204508 / S288c) (Baker's yeast)), sequence (P32657 whole entry, the tested form may be a part): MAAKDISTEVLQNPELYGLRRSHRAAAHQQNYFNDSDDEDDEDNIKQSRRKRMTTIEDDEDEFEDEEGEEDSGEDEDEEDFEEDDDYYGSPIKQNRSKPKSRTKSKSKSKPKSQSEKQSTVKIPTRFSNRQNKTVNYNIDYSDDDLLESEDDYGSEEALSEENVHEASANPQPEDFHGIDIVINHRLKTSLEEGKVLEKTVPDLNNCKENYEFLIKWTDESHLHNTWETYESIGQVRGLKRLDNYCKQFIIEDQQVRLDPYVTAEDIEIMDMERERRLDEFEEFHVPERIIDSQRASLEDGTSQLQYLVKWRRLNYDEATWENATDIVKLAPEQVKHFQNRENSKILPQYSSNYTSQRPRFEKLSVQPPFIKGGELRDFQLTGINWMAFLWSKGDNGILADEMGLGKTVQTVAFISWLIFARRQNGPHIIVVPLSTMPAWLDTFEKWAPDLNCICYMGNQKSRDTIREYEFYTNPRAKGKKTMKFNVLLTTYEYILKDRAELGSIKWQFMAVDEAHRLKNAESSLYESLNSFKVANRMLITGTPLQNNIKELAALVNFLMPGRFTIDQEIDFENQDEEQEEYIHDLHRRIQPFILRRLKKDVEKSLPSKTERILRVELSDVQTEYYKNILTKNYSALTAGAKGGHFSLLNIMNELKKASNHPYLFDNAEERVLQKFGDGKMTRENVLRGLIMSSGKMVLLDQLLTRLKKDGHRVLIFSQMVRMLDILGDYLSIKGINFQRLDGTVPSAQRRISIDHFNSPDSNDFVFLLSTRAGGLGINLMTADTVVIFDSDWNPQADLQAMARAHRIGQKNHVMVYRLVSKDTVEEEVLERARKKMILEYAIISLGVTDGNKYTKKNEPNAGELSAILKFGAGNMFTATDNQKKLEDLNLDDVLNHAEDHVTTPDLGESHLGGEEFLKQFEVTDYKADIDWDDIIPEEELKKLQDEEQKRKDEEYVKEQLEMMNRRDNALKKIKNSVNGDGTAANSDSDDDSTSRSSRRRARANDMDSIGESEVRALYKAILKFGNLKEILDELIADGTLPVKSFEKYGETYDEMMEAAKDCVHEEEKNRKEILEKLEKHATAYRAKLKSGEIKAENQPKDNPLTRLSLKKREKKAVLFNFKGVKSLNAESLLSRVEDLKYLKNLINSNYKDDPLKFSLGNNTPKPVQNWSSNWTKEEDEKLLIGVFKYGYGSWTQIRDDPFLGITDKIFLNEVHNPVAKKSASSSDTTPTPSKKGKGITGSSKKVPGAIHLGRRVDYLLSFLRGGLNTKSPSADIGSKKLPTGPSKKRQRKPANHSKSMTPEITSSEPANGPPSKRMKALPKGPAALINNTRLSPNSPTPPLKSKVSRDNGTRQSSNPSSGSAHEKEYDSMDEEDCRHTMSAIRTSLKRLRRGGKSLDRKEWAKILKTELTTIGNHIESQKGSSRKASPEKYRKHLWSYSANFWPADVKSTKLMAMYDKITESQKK

In the case of `Cc1ccc(F)cc1NC(=O)NCC(C)N1CCOCC1` (stereo not given), the Percent Effect is -1.78% in [1]; 18.9% in [2]; 0.541% in experiment [3]; -0.431% in [4]; 0.391% with Trypanosoma cruzi; 1.25% in [5]. Besides, the Percent Effect worked out at 9.55% in experiment [6]; 14.3% in the experiment filed under Homo sapiens; 11.9% in experiment [7]; 18.3% in [8]; 3.74% in experiment [9].

As to `O=C(CCn1cccn1)N1CCN(CC(F)F)CC1`, the Percent Effect in experiment [1] was -2.93%; in [2], 16.2%; in experiment [3], -2.79%; in experiment [4] it was -4.78%; in the experiment on Trypanosoma cruzi, -0.836%; in experiment [5] it was 0.554%. The Percent Effect was 4.13% in [6]; 14.6% in the experiment filed under Homo sapiens; 9.9% in experiment [7]; 25.6% in experiment [8]; -5.97% in experiment [9].

Take `COc1ccc(C(O)CNC(=O)NCc2csc(C)n2)cc1` (stereo not given): the Percent Effect in experiment [1] was -3.31%; in experiment [2] it was 18.9%; in [3], 1.28%; in experiment [4] it was 1.81%; in the experiment with Trypanosoma cruzi, 6.41%; in experiment [5] it was -2.03%. The Percent Effect in [6] is 19.6%; in the experiment filed under Homo sapiens, 11.3%; in experiment [7] it was 7.92%; in [8], -8.54%; in experiment [9] it was -6.16%.

As to `COc1ncccc1C(=O)N1CCC(CNC(C)=O)CC1`, the Percent Effect was -4.18% in [1]; 5.33% in experiment [2]; -0.618% in [3]; 3.6% in [4]; -2.43% in the experiment with Trypanosoma cruzi; 1.56% in experiment [5]. Also, the Percent Effect in experiment [6] is 6.28%; in the experiment listed under Homo sapiens, -6.88%; in experiment [7] it was 4.92%; in [8], 13.6%; in [9], -5.96%.

Take `Cc1noc(C)c1C(=O)NCc1ccnc(OCC(F)(F)F)c1`: the Percent Effect in [1] was -3.23%; in experiment [2], 26.3%; in experiment [3], -1.27%; in experiment [4], 0.107%; with Trypanosoma cruzi, 7.52%; in [5], 0%. In addition, the Percent Effect was 11.2% in [6]; 10.2% in the experiment filed under Homo sapiens; 7.35% in experiment [7]; 9.76% in experiment [8]; -11% in experiment [9].

Take `O=C(NC1COC2(CCN(Cc3ccccn3)CC2)C1)c1ccccn1` (stereo not given): the Percent Effect in experiment [1] was -2.18%; in experiment [2], 23.4%; in experiment [3], -0.85%; in [4], -5.11%; in the experiment with Trypanosoma cruzi it was 0.888%; in experiment [5], 8.39%. In addition, the Percent Effect in [6] is 16.7%; in the experiment filed under Homo sapiens, 10.3%; in experiment [7], 10.6%; in experiment [8] it was 16.7%; in experiment [9], 31.1%.

In the case of `CC(C)c1nc(C2CCCN(C(=O)c3ccc4[nH]cnc4c3)C2)no1` (stereo not given), the Percent Effect is -9.93% in experiment [1]; 18.2% in experiment [2]; -3.37% in experiment [3]; 3.45% in experiment [4]; 5.97% with Trypanosoma cruzi; -5.26% in experiment [5]. In addition, the Percent Effect is 12.5% in experiment [6]; 10.7% in the experiment filed under Homo sapiens; 5.71% in experiment [7]; 2.35% in [8]; -15.3% in [9].

Turning to `Cc1nc(CCNC(=O)NCc2ccc(N(C)C)nc2)cs1`, the Percent Effect in experiment [1] is -4.75%; in [2], 13.5%; in [3], -4.65%; in [4] it was 3.94%; with Trypanosoma cruzi, 1.79%; in experiment [5], -0.401%. Also, the Percent Effect in experiment [6] is 12.1%; in the experiment filed under Homo sapiens, -114%; in [7] it was 9.36%; in experiment [8], 16.1%; in experiment [9], -4.66%.

Consider `Cn1ccc(C(=O)N2CCN(c3cc(C#N)ccn3)CC2)cc1=O`, for which the Percent Effect is -6.91% in experiment [1]; 13.5% in experiment [2]; -11.9% in experiment [3]; 26.1% in experiment [4]; 4.06% in the experiment on Trypanosoma cruzi; -5.61% in [5]. Further, the Percent Effect in experiment [6] is 7.21%; in the experiment filed under Homo sapiens, 6.78%; in experiment [7] it was 5.42%; in [8] it was 13.6%; in experiment [9], -17.3%.

For the compound `C[C@@H]1CN(C(=O)c2cnc(C3CC3)nc2)CC[C@@]1(O)C1CCOCC1`, the Percent Effect is -3.43% in experiment [1]; 10.8% in experiment [2]; -4.34% in experiment [3]; 21.6% in [4]; 4.44% with Trypanosoma cruzi; -8.57% in [5]. Moreover, the Percent Effect was 6.55% in experiment [6]; -5.6% in the experiment listed under Homo sapiens; 4.76% in [7]; 9.76% in [8]; -5.75% in [9].
